Results: ChEMBL document CHEMBL3988442, “University of Dundee, Small-Polar-MMV Screening Library” (2021)
For some assays here: Potency and affinity values are given separately.

Tests used:
Set-up in all cases: scale not given: direction of the effect not stated beside the values
[1] = target: Protein translocase subunit SecA (Escherichia coli (strain K12)) (UniProt P10408); experiment: Assay to Identify E. coli SecA ATPase Inhibitors; assay type: functional; conditions: 30 µM
[2] = target: T1, Ubiquitin-activating enzyme e1, putative (Leishmania donovani (strain BPK282A1)) (UniProt E9BSI1); experiment: Leishmania donovani Ubiquitin Activating Enzyme (LdE1); assay type: functional; conditions: 30 µM
T1 sequence (whole entry): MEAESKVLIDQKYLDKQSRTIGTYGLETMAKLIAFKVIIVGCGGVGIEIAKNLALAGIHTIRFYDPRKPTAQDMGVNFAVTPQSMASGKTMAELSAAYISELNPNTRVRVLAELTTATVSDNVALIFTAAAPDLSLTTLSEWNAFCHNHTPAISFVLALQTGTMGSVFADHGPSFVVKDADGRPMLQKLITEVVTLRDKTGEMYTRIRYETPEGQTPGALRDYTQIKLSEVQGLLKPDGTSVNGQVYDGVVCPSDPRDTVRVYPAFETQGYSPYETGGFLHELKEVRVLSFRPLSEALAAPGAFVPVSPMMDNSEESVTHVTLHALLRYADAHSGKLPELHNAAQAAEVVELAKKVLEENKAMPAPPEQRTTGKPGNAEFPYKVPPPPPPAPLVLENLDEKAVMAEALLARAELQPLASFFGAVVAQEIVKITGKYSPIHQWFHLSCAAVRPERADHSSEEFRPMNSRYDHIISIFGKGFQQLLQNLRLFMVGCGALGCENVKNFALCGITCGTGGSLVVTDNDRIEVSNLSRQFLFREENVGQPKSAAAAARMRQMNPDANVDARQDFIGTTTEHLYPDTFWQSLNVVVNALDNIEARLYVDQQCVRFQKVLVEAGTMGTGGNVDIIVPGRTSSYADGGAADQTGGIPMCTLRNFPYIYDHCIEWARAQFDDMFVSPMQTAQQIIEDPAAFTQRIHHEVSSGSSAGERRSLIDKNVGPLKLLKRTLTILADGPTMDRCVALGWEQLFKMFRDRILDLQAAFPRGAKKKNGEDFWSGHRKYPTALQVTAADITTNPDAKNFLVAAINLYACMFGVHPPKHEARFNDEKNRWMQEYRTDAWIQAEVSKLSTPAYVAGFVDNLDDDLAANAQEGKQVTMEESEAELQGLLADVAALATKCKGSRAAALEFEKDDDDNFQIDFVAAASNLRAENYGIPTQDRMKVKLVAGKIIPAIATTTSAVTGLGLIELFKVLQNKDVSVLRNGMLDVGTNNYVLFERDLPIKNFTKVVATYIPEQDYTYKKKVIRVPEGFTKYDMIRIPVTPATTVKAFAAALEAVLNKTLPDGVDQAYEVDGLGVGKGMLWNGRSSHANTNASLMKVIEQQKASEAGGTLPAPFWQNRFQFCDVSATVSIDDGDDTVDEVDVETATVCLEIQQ

[3] = target: AMP-activated protein kinase, AMPK (Homo sapiens) (UniProt P54646+O43741+P54619+Q9UGJ0+Q9Y478+Q13131+Q9UGI9); experiment: AMP-dependent Kinase enzyme assay. An in vitro enzyme assay that detects ADP turnover that is directly proportional to AMPK activity. This uses naive AMPK that is activated during the assay with MK-8722; assay type: functional; conditions: 30 µM
[4] = target: Sialic acid-binding Ig-like lectin 9 (Homo sapiens) (UniProt Q9Y336); experiment: Hs-Siglec9 ALPHAscreen SOP 20170721; conditions: 10 µM
[5] = tested on: Trypanosoma cruzi; experiment: Trypanosoma cruzi phosphomannomutase and mannose-1-phosphate guanylyltransferase assay; assay type: functional; conditions: 10 µM
[6] = target: T2, Arginase-2, mitochondrial (Homo sapiens) (UniProt P78540); experiment: in vitro enzyme assay to detect the production of urea directly proportional to the activity of Arginase II; assay type: functional; conditions: 33.3 µM; further: in the data most compounds retested in dose-response had high values
T2 sequence (whole entry): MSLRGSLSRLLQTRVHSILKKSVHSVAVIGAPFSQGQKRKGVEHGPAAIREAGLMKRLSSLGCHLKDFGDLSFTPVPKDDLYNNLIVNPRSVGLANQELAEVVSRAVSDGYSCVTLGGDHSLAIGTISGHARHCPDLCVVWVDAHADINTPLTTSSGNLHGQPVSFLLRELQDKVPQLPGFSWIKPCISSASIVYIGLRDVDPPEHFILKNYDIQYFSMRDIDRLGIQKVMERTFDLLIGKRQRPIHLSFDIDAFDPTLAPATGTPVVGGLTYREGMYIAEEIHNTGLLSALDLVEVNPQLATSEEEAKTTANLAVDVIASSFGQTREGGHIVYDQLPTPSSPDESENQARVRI

[7] = target: T3, Proteasome subunit beta (Trypanosoma cruzi) (UniProt O96673); experiment: Trypanosoma cruzi proteasome chymotrypsin-like activity (TcProtChymo) assay.; further: in the data most compounds retested in dose-response had high values; assay type: functional; conditions: 9.37 µM
T3 sequence (whole entry): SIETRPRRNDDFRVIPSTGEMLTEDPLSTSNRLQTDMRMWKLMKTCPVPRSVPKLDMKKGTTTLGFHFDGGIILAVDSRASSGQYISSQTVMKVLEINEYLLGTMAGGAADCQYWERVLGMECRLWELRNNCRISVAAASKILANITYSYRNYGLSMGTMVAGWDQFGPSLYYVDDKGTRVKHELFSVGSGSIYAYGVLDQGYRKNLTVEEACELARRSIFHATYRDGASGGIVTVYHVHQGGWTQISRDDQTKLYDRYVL

[8] = species on record: Homo sapiens; experiment: To identify inhibition of the IFN signalling (Jak-Stat) pathway via expression of an eGFP reporter gene under the control of an IFN-stimulated response element (ISRE) containing MxA promoter.; assay type: functional; conditions: 30 µM
[9] = target: T4, Tyrosyl-tRNA synthetase, putative (Trypanosoma cruzi (strain CL Brener)) (UniProt Q4DSP6); experiment: Trypanosoma cruzi tyrosyl tRNA synthetase (TcYRS) _High Tyrosine SOP; assay type: functional; conditions: 30 µM; further: in the data most compounds retested in dose-response had high values
T4 sequence (whole entry): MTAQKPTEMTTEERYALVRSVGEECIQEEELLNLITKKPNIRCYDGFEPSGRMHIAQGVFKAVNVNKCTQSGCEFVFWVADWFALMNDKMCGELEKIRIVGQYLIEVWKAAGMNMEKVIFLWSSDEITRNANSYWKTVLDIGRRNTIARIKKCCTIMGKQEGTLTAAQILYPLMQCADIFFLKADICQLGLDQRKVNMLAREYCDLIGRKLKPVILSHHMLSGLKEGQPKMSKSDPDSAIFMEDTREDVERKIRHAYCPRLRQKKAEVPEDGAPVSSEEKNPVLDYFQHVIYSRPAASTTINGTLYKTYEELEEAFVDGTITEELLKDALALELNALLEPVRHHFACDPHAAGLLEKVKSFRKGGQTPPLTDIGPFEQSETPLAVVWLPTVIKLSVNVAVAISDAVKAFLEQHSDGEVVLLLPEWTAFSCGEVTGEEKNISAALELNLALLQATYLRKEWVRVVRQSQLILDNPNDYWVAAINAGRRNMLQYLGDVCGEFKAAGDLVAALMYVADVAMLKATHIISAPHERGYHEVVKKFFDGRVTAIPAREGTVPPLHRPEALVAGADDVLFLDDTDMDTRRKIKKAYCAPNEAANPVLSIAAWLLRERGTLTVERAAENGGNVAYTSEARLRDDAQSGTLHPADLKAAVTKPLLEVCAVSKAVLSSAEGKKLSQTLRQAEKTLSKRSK

[10] = target: T4, Tyrosyl-tRNA synthetase, putative (Trypanosoma cruzi (strain CL Brener)); experiment: Trypanosoma cruzi tyrosyl tRNA synthetase (TcYRS) SOP; assay type: functional; conditions: 30 µM
[11] = target: Chromo domain-containing protein 1 (Saccharomyces cerevisiae (strain ATCC 204508 / S288c) (Baker's yeast)) (UniProt P32657); experiment: ScCHD-1 Enzyme Inhibition Assay; assay type: functional; conditions: 30 µM; further: in the data most compounds retested in dose-response had high values
Sequence of Chromo domain-containing protein 1 (Saccharomyces cerevisiae (strain ATCC 204508 / S288c) (Baker's yeast)) (P32657 whole entry, the tested form may be a part): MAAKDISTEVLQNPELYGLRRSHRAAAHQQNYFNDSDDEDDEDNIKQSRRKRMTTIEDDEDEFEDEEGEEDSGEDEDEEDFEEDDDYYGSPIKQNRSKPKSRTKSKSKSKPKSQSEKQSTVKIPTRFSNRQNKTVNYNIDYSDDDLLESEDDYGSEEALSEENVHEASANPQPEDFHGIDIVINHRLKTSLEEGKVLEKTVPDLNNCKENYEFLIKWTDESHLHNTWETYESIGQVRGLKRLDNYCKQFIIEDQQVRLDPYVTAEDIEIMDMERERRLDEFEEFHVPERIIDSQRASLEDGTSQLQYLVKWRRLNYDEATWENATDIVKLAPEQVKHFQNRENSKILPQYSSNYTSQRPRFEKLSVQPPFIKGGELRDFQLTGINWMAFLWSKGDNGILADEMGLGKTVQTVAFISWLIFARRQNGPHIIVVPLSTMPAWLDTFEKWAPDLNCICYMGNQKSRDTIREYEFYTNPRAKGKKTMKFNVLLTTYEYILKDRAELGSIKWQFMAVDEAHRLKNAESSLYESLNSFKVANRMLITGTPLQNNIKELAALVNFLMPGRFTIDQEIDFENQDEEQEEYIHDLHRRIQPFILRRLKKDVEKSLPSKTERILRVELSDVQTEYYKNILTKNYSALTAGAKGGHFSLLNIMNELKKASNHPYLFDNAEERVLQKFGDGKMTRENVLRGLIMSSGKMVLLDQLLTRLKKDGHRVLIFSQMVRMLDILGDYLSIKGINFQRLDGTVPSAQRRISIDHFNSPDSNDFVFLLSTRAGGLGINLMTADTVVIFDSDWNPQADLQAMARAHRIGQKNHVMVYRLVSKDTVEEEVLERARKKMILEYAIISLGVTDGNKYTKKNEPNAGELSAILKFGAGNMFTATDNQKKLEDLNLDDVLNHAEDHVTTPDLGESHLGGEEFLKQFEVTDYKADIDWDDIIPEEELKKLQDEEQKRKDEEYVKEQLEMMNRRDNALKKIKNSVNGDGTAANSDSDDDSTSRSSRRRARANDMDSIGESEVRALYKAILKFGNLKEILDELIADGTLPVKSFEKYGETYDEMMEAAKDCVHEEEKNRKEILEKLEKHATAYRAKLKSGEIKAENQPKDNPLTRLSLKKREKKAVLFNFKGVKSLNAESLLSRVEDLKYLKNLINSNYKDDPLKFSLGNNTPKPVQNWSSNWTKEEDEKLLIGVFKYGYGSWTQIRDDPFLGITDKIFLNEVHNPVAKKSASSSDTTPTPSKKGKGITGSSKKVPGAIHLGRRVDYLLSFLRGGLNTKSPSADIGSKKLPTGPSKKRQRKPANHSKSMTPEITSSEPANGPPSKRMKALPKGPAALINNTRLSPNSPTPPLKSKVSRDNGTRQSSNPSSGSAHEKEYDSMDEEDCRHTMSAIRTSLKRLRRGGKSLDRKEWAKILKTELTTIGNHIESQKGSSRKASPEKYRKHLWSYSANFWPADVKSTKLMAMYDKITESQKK

Sequence of Sialic acid-binding Ig-like lectin 9 (Homo sapiens) (Q9Y336 whole entry): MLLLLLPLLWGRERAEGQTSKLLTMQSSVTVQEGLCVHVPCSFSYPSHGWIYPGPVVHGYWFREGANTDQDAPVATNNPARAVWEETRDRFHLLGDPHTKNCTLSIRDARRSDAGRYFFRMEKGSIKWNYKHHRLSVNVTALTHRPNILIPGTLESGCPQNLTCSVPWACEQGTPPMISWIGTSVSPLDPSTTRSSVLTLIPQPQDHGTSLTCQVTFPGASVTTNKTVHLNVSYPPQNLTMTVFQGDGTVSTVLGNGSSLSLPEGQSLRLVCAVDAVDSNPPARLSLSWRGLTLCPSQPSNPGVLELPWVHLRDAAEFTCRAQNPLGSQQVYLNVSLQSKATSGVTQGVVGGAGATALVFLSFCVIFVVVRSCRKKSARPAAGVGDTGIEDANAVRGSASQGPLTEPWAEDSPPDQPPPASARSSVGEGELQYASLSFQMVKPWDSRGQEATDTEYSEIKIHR
Sequence of Protein translocase subunit SecA (Escherichia coli (strain K12)) (P10408 whole entry): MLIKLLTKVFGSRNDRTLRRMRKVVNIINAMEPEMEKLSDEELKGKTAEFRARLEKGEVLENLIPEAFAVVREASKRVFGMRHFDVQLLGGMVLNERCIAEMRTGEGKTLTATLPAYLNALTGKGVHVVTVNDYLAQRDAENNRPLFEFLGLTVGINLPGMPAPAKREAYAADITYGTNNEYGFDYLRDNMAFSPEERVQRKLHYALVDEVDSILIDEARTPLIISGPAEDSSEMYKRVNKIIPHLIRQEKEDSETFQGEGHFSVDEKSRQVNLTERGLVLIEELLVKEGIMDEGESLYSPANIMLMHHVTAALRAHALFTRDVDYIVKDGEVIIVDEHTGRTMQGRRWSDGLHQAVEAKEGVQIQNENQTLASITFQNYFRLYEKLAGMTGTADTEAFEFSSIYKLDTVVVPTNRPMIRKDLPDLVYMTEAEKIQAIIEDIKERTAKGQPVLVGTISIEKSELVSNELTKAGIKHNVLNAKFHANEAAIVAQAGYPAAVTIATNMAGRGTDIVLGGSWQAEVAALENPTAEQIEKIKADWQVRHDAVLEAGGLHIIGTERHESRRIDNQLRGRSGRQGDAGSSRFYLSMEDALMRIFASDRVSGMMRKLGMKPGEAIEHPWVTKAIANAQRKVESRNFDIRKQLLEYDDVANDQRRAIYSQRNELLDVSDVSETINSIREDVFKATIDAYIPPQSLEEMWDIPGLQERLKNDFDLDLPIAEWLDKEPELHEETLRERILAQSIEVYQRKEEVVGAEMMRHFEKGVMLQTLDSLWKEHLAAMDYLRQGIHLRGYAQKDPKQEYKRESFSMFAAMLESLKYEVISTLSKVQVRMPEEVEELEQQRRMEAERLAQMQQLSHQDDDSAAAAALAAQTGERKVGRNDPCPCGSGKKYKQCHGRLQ

Row | Structure (SMILES) | Percent Effect [1] | Percent Effect [2] | Percent Effect [3] | Percent Effect [4] | Percent Effect [5] | Percent Effect [6] | Percent Effect [7] | Percent Effect [8] | Percent Effect [9] | Percent Effect [10] | Percent Effect [11]
1 | N#Cc1cccc(CS(=O)(=O)NCCC(O)c2ccccc2)c1 (configuration not stated) | 13% | 5.33% | -6.17% | 7.18% | 4.77% | 15.1% | 16.2% | 3.01% | 4.92% | 16.1% | -6.38%
2 | Cc1noc(C)c1CCC(=O)N1CCN(CCn2cncn2)CC1 | -2.87% | 4.17% | -6.26% | 2.38% | 0.68% | 1.77% | 21.1% | -11.6% | 8.42% | 10.3% | -3.13%
3 | CCOCCN1CCN(Cc2nnc(C3CC3)o2)CC1CC (configuration not stated) | -2.67% | 11% | -18% | 17.7% | 8.03% | 18.6% | 1.95% | 2.56% | 2.15% | 7.5% | -5.28%
4 | Cc1nc(C)n(CC2CN(c3nnc(C)c(C)c3C#N)CCO2)n1 (configuration not stated) | -5.18% | 7.89% | 1.44% | 6.73% | 1.13% | 2.68% | 8.52% | 1.18% | 7.35% | 12.2% | 0.234%
5 | c1cc2n(n1)CC(CNCc1ccc(OCC3CC3)nc1)CN2 (configuration not stated) | -1.23% | 20.8% | 11.1% | 4.04% | 7.68% | 0.356% | 3.04% | -0.525% | 13.6% | 24.4% | -9.69%
6 | Cc1nc(CN2CCCC(N(C)Cc3c(C)noc3C)C2)no1 (configuration not stated) | -2.99% | -15.6% | -0.475% | -1.55% | 9.7% | -0.21% | 16.6% | 6.79% | 1.91% | 9.41% | -22.6%
7 | CC(C)c1nccn1C1CCCN(C(=O)c2cccc3c2OCO3)C1 (configuration not stated) | 1.99% | -46% | -3.6% | 9.39% | 2.55% | -5.61% | 2.16% | 9.02% | 2.46% | 11.1% | -2.9%
8 | CCn1ccnc1CN1CCN(CC(=O)NC(C)(C#N)C2CC2)CC1 (configuration not stated) | 1.69% | 15.8% | -1.29% | -1.29% | -8.84% | -3.45% | 18.9% | 16.7% | 5.39% | 9.76% | -5.07%
9 | Cc1ccc(C(=O)N2CCCC(C(=O)N3CCCCC3)C2)c(O)c1 (configuration not stated) | -7.91% | 10.8% | -4.33% | -0.223% | -5.19% | -1.2% | -2.7% | 12.5% | 2.46% | 1.24% | -4.49%
10 | CCCNC(=O)CNc1ccc(C(=O)N2CCCCC2C)cc1C (configuration not stated) | -7.8% | 18.2% | 1.99% | -9.58% | -8.99% | 0.712% | 8.62% | 35.5% | 5.83% | 12.2% | -8%
11 | O=C(c1ccc2c(c1)COC2)N1CCC(Nc2cccnn2)CC1 | -4.96% | 13% | -6.23% | 11.4% | 5.06% | -3.56% | 1.52% | 21.5% | 8.74% | 24.4% | -7.05%
12 | CCOCCCNc1nc(O)cc(C2CC(=O)N(C)C2)n1 (configuration not stated) | -3.32% | 6.76% | -1.4% | 1.36% | 3.95% | -4.41% | 9.83% | -10.5% | 1.07% | 9.09% | -25.9%
13 | CC(=O)NCCNC(=O)CN1CCN(Cc2nccn2C)C(C)C1 (configuration not stated) | -6.92% | 0% | -3.67% | 14% | -0.836% | 0.185% | -2.87% | 0.801% | 7.92% | 6.1% | 10%
14 | O=C(CCCc1ncc(-c2ccccc2)o1)N1CCN(CCO)CC1 | -2.7% | 20.2% | 6.12% | -6.16% | -1.04% | 3.04% | 14.2% | 6.15% | 4.43% | 13.9% | -3.58%
15 | CN(CCc1ccccc1)Cc1cc(C(=O)N2CCN(C)C(=O)C2)no1 | -3.15% | 19.2% | -1.8% | 11% | 1.19% | -6.79% | 19.3% | 5.79% | 7.29% | 23.5% | -7.74%
16 | COC1CCN(C(=O)Cc2csc(-c3ncccn3)n2)CC1 | -1.74% | 10.5% | 1.3% | 6.25% | 6.96% | 3.83% | 9.19% | -15.6% | 2.45% | 17.1% | -5.39%
17 | COc1ccccc1CN1CC[C@]2(C[C@H](OC)CO2)C1 | -4.71% | 9.33% | 3.5% | 4.02% | -4.52% | -12.5% | 15% | -8.4% | 5.29% | 7.69% | -5.98%
18 | CNC(=O)c1cccc(NC(=O)Cn2nc(-c3cccs3)oc2=O)c1 | -8.44% | 13.5% | 133% | 18.8% | 9.38% | -0.924% | 4.13% | -0.599% | 6.93% | 13.4% | -2.88%
19 | COc1ccc(CN2CCC3(CC(=O)N(c4cncnc4)C3)C2)cc1 (configuration not stated) | -1.48% | 16.2% | 5.08% | -9.74% | -3.81% | -7.33% | 12.9% | 5.2% | 1.08% | 7.69% | -3.32%
20 | O=C(CN1CCCC1Cn1cncn1)Nc1cccnc1 (configuration not stated) | -3.94% | 9.72% | -1.95% | 0.616% | -1.26% | 4.86% | 16% | -11.7% | 5.26% | 10.3% | -1.86%
21 | O=C(O)c1cc2c(nc1O)CC(c1cccs1)CC2=O (configuration not stated) | -5.09% | 17.3% | -2.58% | -0.782% | -5.5% | -2.64% | 15.9% | -5.05% | 2.12% | -20.5% | -9.66%
22 | N#CCCN(C(=O)CN1CCCC1c1ccsc1)c1ccccc1F (configuration not stated) | -3.56% | -18.9% | -2.34% | -0.732% | -2.51% | -8.69% | -0.718% | 16.7% | 3.96% | 1.22% | 21.4%
